Test results as given in PubChem BioAssay AID651819 (National Center for Advancing Translational Sciences (NCATS), 2012).
In all, about 360,000 compounds went through this assay and about 1,100 (0.31%) were called active. No stated cut-off is given here; in the data, active means activity change below about -30%; inactive means the rest. The sample as a whole holds a higher share of actives than the screen did.

Tested on: cytosolic chaperonin (CCT/TRiC complex)
Assay: High-Throughput Screening for Modulators of Cytosolic Chaperonin Activity
Settings: purified chaperonin ATPase assay, HTRF ADP detection, 30 min; stronger effect = lower value
Outline: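 First, chaperonin was dispensed at 40 nM or 20 nM final depending on batch activity. Next, compounds were pinned at 76 uM and ATP added at 10 uM. After 30 min at 37 °C, ADP detection reagents ran 30 min at ambient temperature.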
On the % scale 0 is the no-effect control and ±100 the full control effect.

Activity change, inactive:
Cc1ccccc1NC(=O)c1cc(S(=O)(=O)N2CCOCC2)cs1 -3.83%, O=C(Nc1cccc(Cl)c1Cl)c1ccccc1NC(=O)C1CC=CCC1C(=O)O (centres undefined) 1.29%, O=C(Cc1ccccn1)c1ccc(O)cc1O -0.381%, CC1(C)CC[C@]2(C(=O)O)CC[C@]3(C)C(=CCC4[C@@]5(C)CC[C@H](O)C(C)(C)C5[C@H](O)C[C@]43C)[C@@H]2C1 (some centres undefined) 0.294%, COC(=O)C[C@H]1C[C@@H]2c3cc(N(C)C)ccc3O[C@@H]2[C@H](CO)O1 -1.3%, CCN1C(=NCc2ccc(OC)cc2)N[C@@H](CCc2ccccc2)[C@H](C(=O)NCc2ccc(OC)cc2)[C@H]1C -0.204%, CN(C)C(=O)CCc1ccc2c3c([nH]c2c1)[C@]1(CCC2CCCC2)[C@@H](C(=O)N2CCOCC2)C[C@H](CC(=O)NCc2ccco2)C(=O)N1CC3 0.536%, COc1ccc(Nc2cc(Sc3ccc(OC)cc3)ncn2)cc1 -0.999%, CCCCCCn1cc(C(=O)O)c(=O)c2cc(F)c(N3CCCCC3)cc21 -2.93%, O=C(CSCc1ccccc1Cl)NNC(=O)c1ccccc1 -0.322%, C/C(Cc1ccccc1)=N\NC(=O)CNC(=O)c1ccccc1Cl 0.921%, COc1ccc(CCNC(=O)CS(=O)(=O)Cc2nc(-c3ccc(C)cc3)oc2C)cc1OC -1.25%, C=CCOc1ccc(/C=N/NC(=O)C(C)Sc2ccccn2)cc1OCC (centres undefined) -2.2%, Cc1ccc2nc(SCC(=O)NC3CCCC3)[nH]c2c1 -1.34%, CC(=O)c1ccc(NC(=O)CCc2nnc3ccc(NCc4ccco4)nn23)cc1 -1.16%, CC(C)C(NC(=O)C1CCC(C(C)(C)C)CC1)C(=O)NCCCN1CCCCC1 (centres undefined) 0.128%, CCc1cc(CNC(=O)CC2C(=O)NCCN2CC2CCCCC2)on1 (centres undefined) -0.174%, COC(=O)c1ccc(COc2cc([N+](=O)[O-])cc3cccnc23)cc1 -0.442%, COc1ccc(CCNS(=O)(=O)c2ccc(C(=O)NCc3ccco3)cc2)cc1OC -2.3%, COc1ccc(CCNS(=O)(=O)c2ccc(Cl)s2)cc1OC -1.56%, O=C(Nc1cccnc1Oc1ncnc2cc(Cl)ccc12)c1ccc(F)cc1 1.03%, CSc1nc2ccccc2cc1/C=C(\C#N)c1ccc(Cl)cc1Cl 2.8%, O=C(Nc1ccc(Br)cc1)c1cc(S(=O)(=O)Nc2ccccn2)ccc1Cl -1.07%, Cc1ccc(-c2nn(-c3ccccc3)cc2/C=C/C(=O)Nc2cccc(S(N)(=O)=O)c2)cc1 0.245%, COc1ccc(C(O)c2nc(-c3ccc4c(c3)OCO4)cs2)cc1 (centres undefined) -0.395%, COc1ccc(/C=C/C(=O)OCC(=O)NCc2cccs2)cc1OC -2.94%, COc1cc(C=O)ccc1Oc1nnnn1-c1ccccc1 0.228%, COc1ccc2c(c1)C(=O)CC(c1ccccc1)O2 (centres undefined) 0.324%, CC(=O)c1c(C)[nH]c(C(=O)COc2ccc3c(C)cc(=O)oc3c2)c1C -0.599%, CC1CCC2(CC1)NC(=O)N(CC(=O)c1cccn1C)C2=O (centres undefined) 0.876%, COc1cc(NC(=O)c2ccc(-c3csc(C)n3)cc2)c(OC)cc1Cl -4.58%, Cc1ccc(O)c(/C=N/NC(=O)COc2ccc3c(C)cc(=O)oc3c2)c1 2.07%, C[C@H]1Cn2cnc(C(=O)N[C@H](C)c3ccccc3)c2C(=O)N1 -0.974%, CCO[C@H]1OC(C(=O)N2CCN(Cc3ccccc3)CC2)=C[C@@H](c2cn(C(C)=O)c3ccccc23)[C@@H]1CCCO 0.631%, Cc1nn(-c2ccccc2)c2sc(C(=O)N(Cc3ccco3)C(C)C(=O)NC(C)(C)C)cc12 (centres undefined) 1%, CC(C)N(C(=O)Cn1c(SCC(=O)N2CCN(c3ccccc3)CC2)nc2ccccc21)C(C)C -3.64%, O=C(NCc1ccco1)C1CCCN(S(=O)(=O)c2cccc3nonc23)C1 (centres undefined) -0.959%, Cc1ccc(S(=O)(=O)/N=C(/NC(=S)Nc2c(C)n(C)n(-c3ccccc3)c2=O)c2ccccc2)cc1 -1.68%, COc1cc2nc(CN(C)Cc3ccc(F)cc3)[nH]c(=O)c2cc1OC -1.05%, Cc1ccc2c(c1)N(C(=O)CCC(=O)NCc1cccnc1)CCO2 -3.52%, COC(=O)c1ccccc1NC(=O)CSc1ccccn1 -2.39%, Cc1ccc2[nH]c(=O)c(CN(C)S(=O)(=O)c3cccc4nonc34)cc2c1 -2.6%, COC(=O)c1ccc(S(=O)(=O)c2ccc(C(=O)OC)s2)s1 1.17%, Cc1ccc(C2C(C#N)C(C#N)N3CCCN23)cc1 (centres undefined) 0.118%, CCCSc1nsc(N)n1 -1.36%, O=C(NNC(=O)c1cccc(S(=O)(=O)Nc2ccc(Cl)cc2)c1)c1ccc(=O)[nH]c1 -0.309%, O=C(Nc1ccccc1-c1nnn(CC(=O)N2CCCc3ccccc32)n1)c1cccc(Cl)c1 -0.628%, O=C1CS(=O)CN1c1ccc(Oc2ccccc2)cc1 (centres undefined) -3.89%, Cc1ccc(-n2ncc3c2CC(C)(C)CC3NC(=O)Cc2c(C)noc2C)cc1 (centres undefined) 1.55%, O=C(NCc1ccccc1)C(=O)NCC1OCCN1S(=O)(=O)c1ccc(Br)cc1 (centres undefined) -1.3%, CSCCC(NC(=O)C1CCC(C)CC1)C(=O)NCc1ccco1 (centres undefined) -5.62%, CC1CCN(c2ccc(S(=O)(=O)Nc3cc(C(=O)O)cc(C(=O)O)c3)cc2[N+](=O)[O-])CC1 -0.243%, CCc1ccccc1NC(=O)Cc1cn(C)c2ccccc12 -2.82%, O=C1N[C@H](Cc2ccccc2)C(=O)N[C@H]1Cc1cn(S(=O)(=O)c2ccccc2)c2ccccc12 -2.61%, O=C1/C(=C\c2cccnc2)CN(Cc2ccccc2)C/C1=C\c1cccnc1 -1.65%, CCN1CCN(C(C(=O)NC2CCCC2)c2cc3c(cc2[N+](=O)[O-])OCO3)CC1 (centres undefined) -0.623%, CC(C)CNC(=O)COC(=O)c1ccccc1OCC(=O)Nc1ccc(Br)cc1 0.0186%, Cc1cccc2c1cnn2C(=O)CCC(=O)NC1CCCCC1 0.998%, CC(Cc1cccs1)N(Cc1ccc(Cl)cc1)C(=O)c1ccncc1 (centres undefined) 1.98%, O=C(NCCCN1CCCCC1)c1ccc2c(c1)NC(=O)C(N1CCOCC1)S2 (centres undefined) -0.706%, CC(C)c1cccc(-c2csc(C(O)c3ccccc3)n2)c1 (centres undefined) -0.363%, Cc1cc(OC(=O)c2ccc(OC(C)C)cc2)c([N+](=O)[O-])c(=O)[nH]1 -0.062%, O=C(CCC(=O)c1cccs1)NC1CCCCCC1 0.811%, COc1cc(Cl)c(C)cc1NC(=O)CSc1nnc(-c2ccco2)n1CC(C)C -2.06%, O=C(CCN1C(=O)[C@@H]2Cc3ccccc3CN2C1=O)NCCc1ccccc1 -0.128%, Cc1noc(C)c1S(=O)(=O)N1CCCC(C(=O)Nc2nccs2)C1 (centres undefined) -0.498%, Cc1occc1C(=O)Nc1cccc(S(=O)(=O)N2CCOCC2)c1 -3.31%, CN(c1ccccc1)S(=O)(=O)c1ccc(C(=O)NCc2cccnc2)cc1 0.104%, CN1CCN(c2ccncc2S(=O)(=O)N2CCCC2)CC1 -0.238%, CCOc1c2ccc(C(=O)NC3CCCc4ccccc43)cc2nn1CC (centres undefined) -6.07%, Nc1nonc1-n1nnc(C(=O)N/N=C/c2cc(Br)ccc2O)c1CSC1=NCCS1 1.21%, CCOC(=O)c1c(CN2CCOCC2)n(-c2ccccc2)c2ccc(O)cc12 -1.1%, Cc1onc(-c2c(Cl)cccc2Cl)c1C(=O)c1c[nH]c(C(=O)NC2CC2)c1 0.407%, CC(=O)Nc1ccc(NC(=O)C(NS(=O)(=O)c2ccc3c(c2)OCCO3)C(C)C)cc1 (centres undefined) -1.81%, CCc1ccc(CN(C)C(C)C(=O)Nc2ccc(S(=O)(=O)N3CCCC3)cc2)cc1 (centres undefined) -0.65%, O=C(NCCC1CCCCN1S(=O)(=O)c1ccc(Cl)cc1)C(=O)NCc1ccco1 (centres undefined) 2.22%, CCn1cc(C(=O)NCCO)c(=O)c2cc(F)c(N3CCN(C)CC3)cc21 -0.12%, CCCN(C(=O)COC(=O)CNS(=O)(=O)c1ccc(NC(C)=O)cc1)C1CCS(=O)(=O)C1 (centres undefined) -0.677%, Cc1cccc(-n2c(SCC(=O)Nc3cccc(S(=O)(=O)NC4=NCCCCC4)c3)nc3ccccc3c2=O)c1C -6.85%, O=C(CSC1=NS(=O)(=O)c2cc(F)ccc2N1)Nc1ccccc1F 0.641%, C/C(CC(=O)Nc1cccc(C(F)(F)F)c1)=N\NC(=O)C(=O)NCC(C)C -0.0398%

Activity change, active:
O=C(Nc1ccncc1)c1cc(-c2ccccn2)nc2ccc(Br)cc12 -70.4%, Cc1cc(=O)oc2ccc(OCC(=O)O)cc12 -57.7%, O=C(CCCCCn1c(=S)[nH]c2cc3c(cc2c1=O)OCO3)N1CCN(c2ccc(F)cc2)CC1 -31.7%, CC(NS(=O)(=O)c1ccc(Cl)cc1)C(=O)Nc1ccc2c(c1)OCCO2 (centres undefined) -38.5%, O=C(CCN1C(=O)[C@@H]2Cc3ccccc3CN2C1=O)NCc1ccccc1 -37.1%, Cc1c(CN2CCC(CO)(CCOc3ccccc3)CC2)[nH]c2ccc(Cl)cc12 -56%, CN(C)S(=O)(=O)c1cccc(-c2nn(-c3ccccc3)cc2/C=C2\SC(=S)N(CC(=O)O)C2=O)c1 -61.8%, COc1ccc(-c2csc(NC(=O)c3ccc(N4C(=O)CCC4=O)cc3)n2)cc1OC -39.6%, COc1cccc(NC(=O)CSc2nnc(C3CCCCC3)n2N)c1 -45.1%, CC(=O)c1c(C)n(-c2ccc(C)cc2)c2ccc(O)cc12 -47.3%, Cc1ccccc1CNC(=O)CCC(=O)N1Cc2ccccc2Oc2ncccc21 -84.3%, O=C(CCCCCn1c(=S)[nH]c2ccsc2c1=O)NC1CCCCC1 -30.8%, O=C(NCCCN1CCOCC1)c1ccc2c(c1)N(Cc1cccc(F)c1)C(=O)c1ccccc1S2 -77.1%, O=C(NCCCN1CCCCCC1)C1CC(=O)N(C2CCCC2)C1 (centres undefined) -44.9%, O=C(CSCc1c(Cl)cccc1Cl)NN1C(=O)c2ccccc2C1=O -44%, COc1ccc(NC(=O)CS(=O)(=O)c2ccccc2)cc1 -61%, S=c1nccc(-c2cc(Cl)sc2Cl)[nH]1 -49.1%, CC1=C(C(=O)NC2CC(C)(C)Cc3c2cnn3-c2ccc(C)cc2)OCCO1 (centres undefined) -89.1%
